FBPA coupling cs: qHTS Assay for Inhibitors of Fructose-1,6-bisphosphate Aldolase from Giardia Lamblia: Coupling assay counterscreen; coupling enzyme system counterscreen, AmpLite Red fluorescence; activity change, negative = inhibition, % at 58.2 µM, hits read low; 290,000 tested, 0.67% active; AID 2472, 2010; in the data active = activity change below about -30%
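Fluorescence at 525 nm excitation and 598 nm emission measured inhibition of the coupled detection system without aldolase. Compounds (at 57.5 uM final) were preincubated 10 min at room temperature with coupling enzyme reagent before a 20 min substrate/AmpLite Red step.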
Tau fibril ThT: qHTS for Inhibitors of Tau Fibril Formation, Thioflavin T Binding; Microtubule-associated protein tau (Homo sapiens), P10636; recombinant tau K18 P301L, heparin-induced fibrillization, ThT fluorescence; Potency, µM (doses to about 57.4 µM), without a hit: at the highest dose activity, negative = inhibition, most hits filed as inhibitors; 270,000 tested, 2.1% active; AID 1460, 2008; also: potency is read from the fitted curve at half-maximal effect; nearly all actives have a fitted effect of over 55% in size
Target sequence (P10636 561-689 P618L limits assumed): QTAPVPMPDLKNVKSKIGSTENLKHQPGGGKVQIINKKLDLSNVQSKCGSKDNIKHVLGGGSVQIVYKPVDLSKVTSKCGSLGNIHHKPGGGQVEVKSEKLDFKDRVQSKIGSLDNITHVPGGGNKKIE
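Heparin-induced fibrillization of the P301L-mutant K18 repeat-domain fragment of human tau was followed by ThT binding in quantitative high-throughput format.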
Tau FP inhib: qHTS for Inhibitors of Tau Fibril Formation, Fluorescence Polarization. Potency, µM (highest dose often 57.7 µM), without a hit: at the highest dose activity, negative = inhibition, actives largely listed as inhibitors. 280,000 tested, 0.39% active. AID 1468, 2008. K18 P301L tau heparin fibrillization, Alexa594 FP, 6 h; also: potency is read from the fitted curve at half-maximal effect; nearly all actives have a fitted effect of over 55% in size
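Recombinant K18 P301L […], labeled with Alexa 594 at 0.24 uM over 15 uM unlabeled; heparin inducer 20 uM final; 37 C, 6 hr; FP endpoint.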
Tau fluor cs: Counterscreen qHTS for Inhibitors of Tau Fibril Formation, Fluorescence Polarization; Potency, µM (doses to about 57.7 µM), for the others: at the top dose activity change, negative = decrease; tau K18 P301L (four-repeat tau fragment) Alexa594 fluorescence, heparin fibrillization; 280,000 tested, 0.93% active; also: potency is read from the fitted curve at half-maximal effect; nearly all actives have a fitted effect of over 55% in size
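Human K18 P301L tau (15 uM unlabeled plus 0.24 uM Alexa 594-labeled, final) in 100 mM sodium acetate pH 7 was mixed with compound and 20 uM heparin and incubated 6 hr at 37 C.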
USP1 inh: Inhibitors of USP1/UAF1: Primary Screen | 390,000 tested, 0.23% active | Ubiquitin carboxyl-terminal hydrolase 1 (Homo sapiens), O94782 | AID 743255, 2014 | recombinant USP1/UAF1, Ub-Rhodamine cleavage fluorescence | Potency, µM (highest dose often 57.1 µM), for the others: at the top dose activity change, negative = inhibition, hits mostly inhibitors; also: potency is read from the fitted curve at half-maximal effect; nearly all actives have a fitted effect of over 60% in size
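USP1/UAF1 complex (1 nM) preincubated 15 min at room temperature with compound, then Ub-Rho substrate (150 nM final) added. Kinetic fluorescence at 480/540 nm over 6 reads at 60 s intervals; 50 mM HEPES pH 7.8, 0.5 mM EDTA, 0.1 mg/ml BSA, 1 mM TCEP, 0.01% Tween-20.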
* marks the source's active call; other numbers are inactive results; ? = inconclusive; / = not tested or not shown; [ ] = another dose, or the depositor's remark. A selection: hits, their analogues and other compounds. The true share with any hit is near 2.3%. Unless noted, calls follow the shape of the dose curve; as a rule, active = well fitted curve in the direction sought with a large enough effect; inconclusive = small, poorly fitted or top-dose-only effect, or another doubt; inactive = no such curve, though single readings can be large; an effect the other way counts as inactive or inconclusive. % is scaled to controls: 0 for no effect and ±100 for the full control effect.

SMILES	FBPA coupling cs	Tau fibril ThT	Tau FP inhib	Tau fluor cs	USP1 inh
c1csc(CCCN2CCCCC2)c1	/	/	/	/	-10.6%
COC(=O)c1cc(C)nc(Sc2ccccc2N)n1	0.9	28.2µM*	?	?	-26.4%
NC(=O)NC(=O)COC(=O)c1ccc(Cl)c(S(=O)(=O)N(Cc2ccccc2)c2ccc(Cl)cc2)c1	-2.6	-7.4%	11.2µM*	?	-8.1%
C=C1C2=CC(=O)OC(c3ccoc3)[C@]2(C)CCC1[C@]1(C)C=CC(=O)C(C)(C)C1CC(=O)OC (some centres undefined)	-2.8	?	-20.1%	-18.2%	/
COC(=O)c1[nH]c2ccc(Cl)cc2c1NC(=O)CN1CCc2cc(OC)c(OC)cc2C1	0.9	?	3.2%	17.8µM*[quencher]	-10.6%
Cc1[nH]c2ccccc2c1N=Nc1c(C)n(C)n(-c2ccccc2)c1=O	-1.8	?	10.7%	1.8%	-25.2%
COc1ccc(NC(=O)CSc2nc3c([nH]c4ccccc43)c(=O)n2-c2ccccc2)c(OC)c1	/	7.8%	-4.6%	-20.8%	-6.5%
CN(C)C(=O)/C(C#N)=C\c1cc(Br)c(Sc2ccc(Cl)cc2)o1	-50.6*	?	?	-2.1%	-16.8%
C=C(C(=O)c1ccccc1)C(c1ccccc1)C(C)C(=O)c1ccccc1 (centres undefined)	2.3	-15.4%	-1.8%	-9.5%	-27.6%
CC(=O)Nc1ccc(NC(=O)Nc2ccc3c(c2)N(C)C(=O)CS3)cc1	5.6	-14.2%	2.6%	-19.5%	-12.1%
Cc1cc(N2CCCCC2)nc2ccc(NC(=O)c3cccc(F)c3)cc12	/	?	9.6%	12.6µM*[quencher]	-15.6%
CN(C)c1ccc(/C=C/C(=O)c2c(O)c3ccccc3oc2=O)cc1	1.0	/	?	0.708µM*[fluorescent]	?
CN1c2ccccc2N(C)C1(C)c1cccc2ccccc12	-29.6	15.8µM*	?	-28.1%	-8.4%
CCOc1ccc(N=Nc2c(=O)[nH]n3c(C)cc(C)nc23)cc1	3.0	12.6µM*	4.1%	-13.6%	-8.1%
Cc1ccc(C(=O)N2CCn3c4c(c5cc(C)ccc53)CCCC42)cc1 (centres undefined)	/	?	-2.7%	-25.1%	-8.5%
O=C(/C=C/c1ccccc1Cl)Nc1cccc(O)c1	-5.2	10.2%	-6.8%	?	-9.6%
Cc1ccc(CNC(=O)c2ccc(Cn3c(SCc4ccc(F)cc4)nc4cccnc43)cc2)o1	/	-8.5%	-6.9%	-12.1%	?
CNC(=S)N1CCN(c2ccc([N+](=O)[O-])cc2)CC1	/	5.62µM*	-1.5%	-6.1%	-1.9%
Cc1cccc(C(=O)Oc2ccccc2/C=N/Nc2ccc([N+](=O)[O-])cc2)c1	0.5	?	6.8%	3.98µM*[quencher]	-21.7%
CC1=C(SCc2ccccc2)C(=O)c2ccccc2C1=O	/	/	/	/	15.8µM*
Nc1nc(-c2ccccc2)c(-c2ccccc2)s1	-2.7	-3.8%	12.5%	?	-13.9%
Cc1ccc(C(=O)c2sc(Nc3ccc(F)cc3)nc2N)c(C)c1	/	-14.2%	13.6%	15.8µM*[quencher]	-22.9%
Cc1[nH]n(-c2ncc(-c3ccc(Cl)cc3)s2)c(=O)c1C(c1ccc(Cl)cc1)C(C#N)C#N (centres undefined)	3.4	11.2µM*	39.8µM*	?	-13.1%
COc1ccc(C(=O)NN/C=C/C(=O)c2ccc(Br)cc2)cc1	/	/	/	/	-2.8%
COc1ccc(NC(=S)NC(NC(=O)CCl)C(Cl)(Cl)Cl)c([N+](=O)[O-])c1 (centres undefined)	3.4	15.8µM*	-11.0%	?	?
SMILES	FBPA coupling cs	Tau fibril ThT	Tau FP inhib	Tau fluor cs	USP1 inh
O=C1CSc2ccc(C(=O)Nc3cccc(S(=O)(=O)Nc4ccc(Br)cc4)c3)cc2N1	3.8	6.2%	17.8µM*	10µM*[quencher]	-20.5%
COc1cc(/C=C2\Oc3cc(O)ccc3C2=O)ccc1O	1.7	?	14.1%	-23.9%	28.2µM*
CCN(CC)C(=O)Oc1ccc(Cl)c2cccnc12	-0.4	-3.7%	2.0%	-1.5%	-4.9%
O=C(NC1CCN(Cc2ccccc2)CC1)c1ccc(Cn2c(=O)c3ccccc3n(Cc3ccc(F)cc3)c2=O)cc1	/	3.2%	-1.6%	-11.9%	-3.9%
CN(C)c1ccc2c3c(cccc13)C(=O)N(c1ccccc1)C2=O	-0.4	-11.0%	3.6%	-1.0%	/
Cc1ccc([N+](=O)[O-])cc1-c1[nH]c(-c2ccc(O)c(O)c2)nc1-c1ccccc1	-6.6	?	16.1%	12.6µM*[quencher]	-4.6%
COc1ccc(-c2noc(CNS(=O)(=O)c3ccc(NC(C)=O)cc3)n2)cc1	/	/	/	/	4.3%
O=C(OC1Cc2c(O)cc(O)cc2OC1c1cc(O)c(O)c(O)c1-c1c(C2Oc3cc(O)cc(O)c3CC2O)cc(O)c(O)c1O)c1cc(O)c(O)c(O)c1 (centres undefined)	0.4	17.8µM*	?	12.6µM*[quencher]	/
O=C(Nc1cccc(F)c1)N1CC[C@@]2(CCCN(C(=O)c3cccc(F)c3)C2)C1	0.6	/	/	/	/
Oc1cccc(/C=N/NC(=S)NCCN2CCOCC2)c1O	-33.6*	-20.5%	-4.5%	-13.2%	-13.5%
Nc1nc(Nc2ccc(Cl)cc2)nc(NCc2ccco2)c1[N+](=O)[O-]	-1.1	?	15.8µM*	?	?
CC(=O)Nc1ccc(NC2=C(Cl)C(=O)c3ccccc3C2=O)cc1	-1.3	2µM*	10µM*	2.24µM*[quencher]	?
COC(=O)c1cc(NC(=O)c2cc(-c3ccc(OC)cc3)oc2C(F)(F)F)ccc1N1CCOCC1	-5.2	/	?	8.91µM*[quencher]	-18.6%
COc1ccc(CC2=C(O)c3ccccc3C(=O)C2=O)cc1	-2.0	/	/	/	-24.7%
N#C/C(=C/c1ccc(Br)o1)C(N)=O	3.1	1.0%	9.6%	2.9%	-15.9%
Cc1cc2c(n1-c1ccc(C(=O)O)cc1)CCCCC2	1.1	/	/	/	/
CCSC[C@H](NC(=O)[C@H](C)NC(=O)[C@@H](N)Cc1ccc(O)cc1)C(=O)N[C@@H](CC(=O)O)C(=O)N[C@H](C(=O)N[C@@H](C)C(=O)N[C@H](C(=O)N[C@@H](CSCC)C(=O)N[C@H](C(=O)N[C@H](C(=O)N[C@@H](Cc1cnc[nH]1)C(=O)N[C@@H](CCCNC(=N)N)C(=O)N[C@@H](CC(C)C)C(=O)N[C@@H](C)C(=O)NCC(=O)N[C@@H](CC(C)C)C(=O)N[C@@H](CC(C)C)C(=O)N[C@@H](CO)C(=O)N[C@@H](CCCNC(=N)N)C(=O)N[C@@H](CO)C(=O)NCC(=O)NCC(=O)N[C@H](C(=O)N[C@H](C(=O)N[C@@H](CCCCN)C(=O)N[C@@H](CC(N)=O)C(=O)N[C@@H](CC(N)=O)C(=O)N[C@@H](Cc1ccccc1)C(=O)N[C@H](C(=O)N1CCC[C@H]1C(=O)N[C@H](C(=O)N[C@@H](CC(N)=O)C(=O)N[C@H](C(=O)NCC(=O)N[C@@H](CO)C(=O)N[C@@H](CCCCN)C(=O)N[C@@H](C)C(=O)N[C@@H](Cc1ccccc1)C(N)=O)C(C)C)[C@@H](C)O)C(C)C)C(C)C)C(C)C)[C@@H](C)O)C(C)C)[C@@H](C)O)[C@@H](C)O	-0.6	/	/	/	/
O=C(O)c1cc(N=Nc2ccc(-c3ccc(N=Nc4ccc(O)c(C(=O)O)c4)cc3)cc2)ccc1O	12.9	/	/	/	/
CN(C)CCCN(C(=O)c1ccc2c(c1)CCCC2)c1nc2c(F)cccc2s1	-37.0*	9.7%	3.2%	9.8%	-17.7%
COCCCN1C(=O)/C(=C/c2ccc(CNS(=O)(=O)c3ccccc3)o2)C(C(=O)OC)=C1C	-11.3	14.1µM*	?	-19.1%	-20.6%
CCOC(=O)c1c(/N=C/c2cc([N+](=O)[O-])ccc2O)sc(C)c1C	-0.9	?	11.5%	?	-1.4%
CC1(C)CC(=O)C2=C(C1)N=C1c3ccccc3C(=O)C1C2c1ccc(Cl)cc1 (centres undefined)	-13.1	?	10.1%	?	-15.7%
CCOC(=O)N1CCN(C(=O)CN(c2ccc(C)cc2C)S(=O)(=O)c2ccccc2)CC1	/	-9.1%	2.0%	-3.7%	-8.6%
CCC(C)(C)C1CCC(=NNc2nc3ccccc3[nH]2)CC1 (centres undefined)	-3.2	15.8µM*	?	?	-7.3%
COc1ccccc1NC1=C(NC(C)=O)C(=O)c2ccccc2C1=O	-55.6*	20µM*	?	-29.0%	-19.0%

Screening data (PubChem)
